In PubChem BioAssay AID602327 (NMMLSC, 2012) one finds inhibition data, which are given here for 8 molecules.

Structures are written as SMILES. The list shows a part of the results. Unmarked numbers belong to inactive results. Active and inactive are the calls of the source. No stated cut-off is given here; in the data, active means inhibition above about 25%; inactive means the rest.

The target in this experiment is Lethal factor (Bacillus anthracis) (UniProt P15917). Briefly: Bacillus anthracis LF protease inhibitors, confirmation, biochemical, multiplex microsphere (AID 602327). The conditions noted are these: multiplex microsphere protease cleavage assay; at 10 µM; stronger effect = higher value.
Lethal factor (Bacillus anthracis), sequence (P15917 whole entry, looked up): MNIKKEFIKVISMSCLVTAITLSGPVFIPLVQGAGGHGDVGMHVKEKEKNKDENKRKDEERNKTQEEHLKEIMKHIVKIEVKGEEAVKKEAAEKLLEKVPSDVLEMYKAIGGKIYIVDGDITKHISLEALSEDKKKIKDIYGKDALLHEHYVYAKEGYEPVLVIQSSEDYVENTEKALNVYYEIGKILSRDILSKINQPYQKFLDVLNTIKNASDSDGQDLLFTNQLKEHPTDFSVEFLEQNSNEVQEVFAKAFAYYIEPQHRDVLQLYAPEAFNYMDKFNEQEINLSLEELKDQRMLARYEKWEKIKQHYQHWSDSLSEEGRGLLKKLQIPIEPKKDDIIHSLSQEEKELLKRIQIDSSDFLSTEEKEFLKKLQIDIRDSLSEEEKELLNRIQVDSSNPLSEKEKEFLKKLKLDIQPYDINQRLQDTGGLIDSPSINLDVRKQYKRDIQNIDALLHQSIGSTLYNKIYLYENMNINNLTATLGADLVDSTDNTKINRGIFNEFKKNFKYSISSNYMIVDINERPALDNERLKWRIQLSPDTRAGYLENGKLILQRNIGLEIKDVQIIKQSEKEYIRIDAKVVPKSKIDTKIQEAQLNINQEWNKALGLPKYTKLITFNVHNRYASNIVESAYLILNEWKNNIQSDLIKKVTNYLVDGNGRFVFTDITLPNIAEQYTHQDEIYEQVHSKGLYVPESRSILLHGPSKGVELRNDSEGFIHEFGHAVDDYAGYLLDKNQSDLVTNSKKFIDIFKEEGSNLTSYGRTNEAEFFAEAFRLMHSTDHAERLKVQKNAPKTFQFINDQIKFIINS
Usually inhibition stands for the drop in the measured response relative to a control, in per cent. For `CC(=O)OCCN(CCCn1c(-c2ccncc2)nc2ccccc21)c1nc(-c2ccc(C)cc2)cs1`, the inhibition is 0.3%.

Take `Cc1cc2ccccc2n1CCNC(=O)COc1ccc2ccccc2c1`: the inhibition was 0.2%.

In the case of `O=C(OCC(=O)c1c[nH]c2ccccc12)c1cccc(O)c1`, the inhibition was -2.5%.

With `COc1ccc(-c2cc3c(c4c2ccn4C)C2CCC3C2)cn1` (stereo not drawn), the inhibition is 26.4% (active).

With `O=C(CN1CCN(c2ccccc2O)CC1)NC(=O)NCc1ccccc1`, the inhibition was -1.7%.

On to `Cc1cc2cc(CNC(=O)c3ccc(S(=O)(=O)N4CCOCC4)cc3)ccc2[nH]1`, for which the inhibition is -0.8%.

Regarding `Cc1ccc(CNC(=O)c2cccc3c2C(=O)c2ccc(N4CCC(C)CC4)cc2S3(=O)=O)cc1`, the inhibition was 7.9%.

For `CCOc1ncccc1C(=O)OCC(=O)c1c[nH]c2ccccc12`, the inhibition is 10.4%.
